The source of these data is ChEMBL document CHEMBL3988442, “University of Dundee, Small-Polar-MMV Screening Library” (2021).

Hit rate of the full screen: of about 69,000 compounds, about 10 (0.01%) showed an effect of 50% or more. For the sample, strong results were picked, then their nearest neighbours and some compounds at random.

For this assay, the target named is ClpP1P2 (Mycobacterium tuberculosis (strain ATCC 25618 / H37Rv)) (UniProt P9WPC5+P9WPC3). Description: in vitro assay to detect presence of AMC directly proportional to the activity of ClpP1P2. GHDDI collaboration. The format is functional. Also noted: scale not given: direction of the effect not stated beside the values. To be noted: 50 µM.
In the case of `CCCc1nc(N2CCCN3CCC[C@H]3C2)c2cnn(C)c2n1`, the Percent Effect came to 7.09%.

On to `Cc1cc(C)n(CCCC(=O)N2CC[C@H]3NCCC[C@]3(CO)C2)n1`, for which the Percent Effect worked out at -5.5%. Regarding `O=C(c1ccnnc1)N1CCN2C[C@H](OCc3ccccn3)C[C@H]2C1`, the Percent Effect amounted to 0.376%. The result for `NC(=O)c1cc2c(nc1N1C[C@H]3OC(=O)N(C4CCCC4)[C@H]3C1)CCC2` reads 3.22%. The result for `O=C(c1ncccn1)N1C[C@@H]2CC[C@H](Oc3cccc(F)c3)[C@@H]2C1` reads -9.72%. Turning to `CN1C[C@@H](F)[C@@H](OCc2nc3ccc(C#N)cc3[nH]2)C1`, the Percent Effect was found to be -10.4%. In the case of `Cc1noc([C@@]23CCO[C@@H]2CCN(C(=O)CN(C)C)C3)n1`, the Percent Effect is -12.4%. The result for `CN(C)C[C@]12COC[C@H]1CN(C(=O)Cc1ccc3c(c1)OCO3)C2` reads 7.79%. As for `Cc1cccnc1[C@]1(O)CC[C@H]2CN(Cc3cccc(Cl)c3Cl)C[C@H]21`, the Percent Effect is 0.575%. The same measure for `CN1C[C@H]2CN(C(=O)c3ccc4c(c3)OCO4)CCN2C1=O`: -1.11%. The same measure for `Cc1noc([C@H]2COC[C@H]3CN(C(=O)Cc4cccs4)C[C@H]32)n1`: -9.33%; for `COc1cc2c(cc1-c1nc3c(cnn3C(C)C)[nH]1)OCO2`: 56.2%.

As to `CN(C)CCN1CCO[C@H]2CN(Cc3cnn(C)c3)C[C@H]21`, the Percent Effect was -9.41%.

On to `CN(C)CCN1C[C@@H]2OCCN(Cc3cnn(C)c3)[C@@H]2C1`, for which the Percent Effect is 12%. The result for `Fc1cccnc1O[C@H]1CN(Cc2ccoc2)[C@@H]2CCCO[C@H]12` reads 5.17%; that for `CN(Cc1ccco1)[C@@H]1CN(Cc2cccnc2)C[C@@H]2CCCO[C@@H]21`, 6.33%. The same measure for `Cc1noc([C@H]2CC[C@@H]3[C@@H](CCN3S(=O)(=O)C3CC3)O2)n1`: 16.5%. The result for `CC(C)CN1C[C@H]2N(c3ncccn3)CCC[C@@]2(C(=O)NCC2CC2)C1` reads -20.2%; that for `CC(=O)N1[C@H](Cn2cncn2)C[C@@H]2CN(Cc3ccccn3)CC[C@@H]21`, -7.75%.

Regarding `COc1ccc(CN2CCCC2)cc1Oc1ccc2c(c1)CC(CN)O2` (stereo unspecified), the Percent Effect was -30%.

Take `CCN(Cc1nc2c(cnn2C)c(=O)[nH]1)Cc1ccco1`: the Percent Effect is 7.15%. The result for `CCc1ccc(CN2C[C@@H]3COC[C@H](NS(C)(=O)=O)[C@@H]3C2)o1` reads -9.73%; that for `O=C1NC(c2ccccc2)=N[C@@]12CC[C@@H]1CN(Cc3ccco3)C[C@@H]12`, -1.45%; that for `CCN1CC[C@@]2(C(=O)N3CCOCC3)CCN(C(=O)CC(C)C)CC[C@@H]12`, -11.5%. The same measure for `COCCC(=O)N1CCC2(COCc3c(C)nc(NCC4CC4)nc32)C1` (stereo unspecified): 11.8%; for `Cc1nc(NCC2CC2)nc2c1COCC21CCN(C(=O)NC(C)C)C1` (stereo unspecified): 6.34%. Consider `CC(C)NC(=O)[C@H]1C[C@@H]2[C@@H](C1)OCCN2Cc1nccs1`, for which the Percent Effect was found to be -14.4%. The same measure for `O=C(Nc1cnccn1)[C@@H]1CCO[C@@H]2CCN(Cc3ccsc3)C[C@@H]21`: -0.52%. With `O=C(N1CCCC1)N1C[C@H]2CC[C@@H]1CN(Cc1ccncc1)C2`, the Percent Effect was found to be -3.97%. `CCN1C[C@H]2CCN(C(=O)c3cc[nH]n3)CC[C@H]2S1(=O)=O`: the Percent Effect came out at -1.84%.

Turning to `COCCN1CCN(C(=O)c2ccccc2C(C)=O)[C@H]2CS(=O)(=O)C[C@H]21`, the Percent Effect was -4.44%. The same measure for `N#Cc1ccccc1C(=O)N1C[C@H]2CC[C@@H]1CN(c1ncccn1)C2`: 12.4%; for `CN(C)C(=O)[C@@H]1C[C@@H]2CCN(Cc3ccncc3)C[C@@H]2O1`: 7.41%; for `Cc1cccc(COC[C@@]23CCC[C@@H]2CN(S(=O)(=O)N(C)C)C3)n1`: -4.08%. The result for `O=C(CN1C[C@H]2CC[C@@H]1CN(Cc1ccccn1)C2)Nc1ccccc1` reads -28.1%; that for `Cn1cc(C(=O)NC[C@H]2OC[C@@H]3CCN(C4CCOCC4)C[C@@H]32)cn1`, -8.58%; that for `CC(C)OC(=O)N1C[C@H]2CC[C@@H]1CN(C(=O)c1ccccc1)C2`, -3.47%.

Take `O=C(C[C@H]1[C@H]2CN(Cc3ccc(F)cc3)C[C@@H]12)N1CCCC1`: the Percent Effect was found to be -10.3%. With `CCNC(=O)N1C[C@@H]2OCC(=O)N(CC3CCCCC3)[C@@H]2C1`, the Percent Effect was 5.8%. The result for `CC(=O)N1CCC(N2CCN3C(=O)N(c4ccccc4)C[C@H]3C2)CC1` reads -1.27%. The result for `CC(C)N1CC[C@H]2[C@H](C[C@@H](Cn3cncn3)N2c2nccs2)C1` reads 9.71%; that for `Cc1nc(CN2C(=O)CC[C@@H]3[C@H]2CCN3C(=O)c2ccccn2)cs1`, 2.69%. The result for `Cc1ccoc1C(=O)N1C[C@@H](OCC2CCOCC2)[C@H]2OCCC[C@H]21` reads -0.469%; that for `COCC(=O)N1CCC[C@]2(C(=O)N(C)C)CN(c3ccccn3)C[C@@H]2C1`, -0.178%.

`COc1ccc(CC(=O)N2C[C@H]3CN(Cc4ccccn4)C[C@H]3C2)cc1`: the Percent Effect came out at -3.43%. The result for `c1cnc(NC[C@@H]2CCC[C@@H]3CN(Cc4cccnc4)C[C@@H]32)nc1` reads 9.72%; that for `CC(C)=CCN1C[C@H]2CC[C@@H]1CN(CCC(=O)NCc1ccco1)C2`, -17.3%; that for `CC(CN1CC[C@@H]2CCCC[C@@H]2C1)n1cnc2ccccc21` (stereo partly specified), -9.76%. In the case of `COc1cc2c(cc1-c1nc3c(cnn3C(C)C3CC3)[nH]1)OCO2` (stereo unspecified), the Percent Effect was 21.1%. As to `CN(C)S(=O)(=O)N1CC[C@]2(O)CCN(Cc3cccc(C#N)c3)C[C@@H]2C1`, the Percent Effect stood at -12.9%. In the case of `CC1=N[C@@]2(CC[C@@H]3CN(Cc4cccc(Cl)c4)C[C@@H]32)C(=O)N1CC1CC1`, the Percent Effect is 3.49%. The result for `O=C(c1ccoc1)N1CCO[C@@H]2CNC[C@@H]21` reads -6.03%; that for `Cc1ccc2[nH]c(CO[C@H]3CN(c4ccc(C#N)cn4)C[C@H]3F)nc2c1`, 78.4%. The result for `Cc1nn(C)c(C)c1S(=O)(=O)N1CC[C@H]2O[C@@H](C)C[C@H]2C1` reads 9.45%; that for `CCC1=N[C@@]2(CC[C@@H]3CN(S(=O)(=O)CC)C[C@@H]32)C(=O)N1CC`, -9.65%; that for `CN(C)c1nccc(N2CCO[C@H]3CN(Cc4ccsc4)C[C@H]32)n1`, -1.49%.
